Results reported in PubChem BioAssay (NCI).
About 83,000 compounds went through this panel and 20% of them were active in at least one assay; those are over-represented in the sample as a whole.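 Percent growth is the endpoint: 0 to 100 indicates growth inhibition (40 means 60% inhibition), 0 means no net growth, and negative values indicate cell death.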 Activity calls are given as the source filed them. Rule for the calls: active = growth percent below 10; inactive = the rest.

Assays:
Test in all cases: NCI-60 one-dose screen, 48 h (100 = growth as untreated, 0 = no growth, -100 = all killed)
Conditions in all cases: 10 µM unless noted
NCI-H23 lung = tested on: NCI-H23 lung
NCI-H226 lung = tested on: NCI-H226 lung
NCI-H322M lung = tested on: NCI-H322M lung
HOP-62 NSCLC = tested on: HOP-62 NSCLC
NCI-H460 lung = tested on: NCI-H460 lung
NCI-H522 lung = tested on: NCI-H522 lung
A549/ATCC NSCLC = tested on: A549/ATCC NSCLC
786-0 renal = tested on: 786-0 renal
COLO 205 colon = tested on: COLO 205 colon
DU-145 prostate = tested on: DU-145 prostate

Measured: growth

COc1ccc2c(c1)/C(=C\c1c[nH]c3ccc(F)cc13)C(=O)N2
inactive: NCI-H23 lung 81.4% | NCI-H226 lung 92.6% | NCI-H322M lung 75.9% | HOP-62 NSCLC 88.8% | NCI-H460 lung 87.7% | NCI-H522 lung 80% | A549/ATCC NSCLC 70% | 786-0 renal 96.5% | COLO 205 colon 103% | DU-145 prostate 84%

CCCCN(CCCC)CCCOC(=O)c1ccc(N)cc1
inactive: NCI-H23 lung 96.1% | NCI-H226 lung 76.8% | NCI-H322M lung 98.2% | HOP-62 NSCLC 88.7% | NCI-H460 lung 78.4% | NCI-H522 lung 67% | A549/ATCC NSCLC 70.9% | 786-0 renal 95.4% | COLO 205 colon 57.3% | DU-145 prostate 88.2%

OCc1nnn(-c2ccccc2)c1CO
inactive: NCI-H23 lung 112% | NCI-H226 lung 114% | NCI-H322M lung 118% | HOP-62 NSCLC 110% | NCI-H460 lung 116% | NCI-H522 lung 101% | A549/ATCC NSCLC 110% | 786-0 renal 105% | COLO 205 colon 159% | DU-145 prostate 113%

CCOC(=O)/C(=C/c1ccccc1)C(=O)c1ccccc1
inactive: NCI-H23 lung 82.4% | NCI-H226 lung 84.3% | NCI-H322M lung 84.2% | HOP-62 NSCLC 74.9% | NCI-H460 lung 88.3% | NCI-H522 lung 67.6% | A549/ATCC NSCLC 79.8% | 786-0 renal 80.5% | COLO 205 colon 95.4% | DU-145 prostate 50.3%

CCOC(=O)c1c2c(c(C)n1Cc1ccc(OC)cc1)-c1nc(N)ncc1CC2
inactive: NCI-H23 lung 125% | NCI-H226 lung 92.2% | NCI-H322M lung 113% | HOP-62 NSCLC 83.5% | NCI-H460 lung 111% | NCI-H522 lung 114% | A549/ATCC NSCLC 110% | 786-0 renal 98.5% | COLO 205 colon 116% | DU-145 prostate 116%

O=C(Nc1cccc([N+](=O)[O-])c1)c1cccc(C(=O)Nc2cccc([N+](=O)[O-])c2)c1
inactive: NCI-H23 lung 107% | NCI-H226 lung 71% | NCI-H322M lung 77.1% | HOP-62 NSCLC 106% | NCI-H460 lung 74% | NCI-H522 lung 22.5% | A549/ATCC NSCLC 59.9% | 786-0 renal 73.9% | COLO 205 colon 120% | DU-145 prostate 84.5%

Cc1ccc(C=C2C(Cl)=C(Cl)C(Cl)=C2Cl)cc1
active: NCI-H23 lung -57.5% | NCI-H226 lung -79% | NCI-H322M lung -37.2% | HOP-62 NSCLC -58.6% | NCI-H460 lung -31.3% | NCI-H522 lung -57.2% | A549/ATCC NSCLC -61.2% | 786-0 renal -86.8% | COLO 205 colon -80.3% | DU-145 prostate -45.3%

COc1ccc(-n2nnc(C(=O)O)c2-c2cc(OC)c(OC)c(OC)c2)cc1
inactive: NCI-H23 lung 103% | NCI-H226 lung 104% | NCI-H322M lung 108% | HOP-62 NSCLC 114% | NCI-H460 lung 106% | NCI-H522 lung 83.6% | A549/ATCC NSCLC 100% | 786-0 renal 99.7% | COLO 205 colon 104% | DU-145 prostate 116%

Cc1c(NCc2nnc3n(Cc4ccccc4)c(=O)c4c5c(sc4n23)CCCC5)c(=O)n(-c2ccccc2)n1C
inactive: NCI-H23 lung 92.4% | NCI-H226 lung 94.8% | NCI-H322M lung 92.2% | HOP-62 NSCLC 105% | NCI-H460 lung 98.9% | NCI-H522 lung 71.3% | A549/ATCC NSCLC 66.7% | 786-0 renal 72.3% | COLO 205 colon 101% | DU-145 prostate 75.6%

CCOC(=O)c1c(NC(=O)C2CCCCC2C(=O)O)sc2c1CCCC2 (stereo not given)
inactive: NCI-H23 lung 99.4% | NCI-H226 lung 95.5% | NCI-H322M lung 86.4% | HOP-62 NSCLC 104% | NCI-H460 lung 109% | NCI-H522 lung 94% | A549/ATCC NSCLC 97.6% | 786-0 renal 106% | COLO 205 colon 114% | DU-145 prostate 108%

O=C1CN(CO)C(=O)CN1CO
inactive: NCI-H23 lung 103% | NCI-H226 lung 113% | NCI-H322M lung 100% | HOP-62 NSCLC 106% | NCI-H460 lung 104% | NCI-H522 lung 98.9% | A549/ATCC NSCLC 103% | 786-0 renal 105% | COLO 205 colon 116% | DU-145 prostate 114%

COc1cc(C2CC(c3ccc(C)cc3)=NN2C(C)=O)ccc1Oc1ccnc2cc(Cl)ccc12 (stereo not given)
inactive: NCI-H23 lung 59.9% | NCI-H226 lung 45.4% | NCI-H322M lung 79.9% | HOP-62 NSCLC 16.4% | NCI-H460 lung 32.3% | NCI-H522 lung 41.4% | A549/ATCC NSCLC 68.7% | 786-0 renal 21.9% | COLO 205 colon 99.2% | DU-145 prostate 74.8%

O=C(Oc1ccc[nH]c1=O)c1cccc(Cl)c1
inactive: NCI-H23 lung 95.6% | NCI-H226 lung 109% | NCI-H322M lung 99.9% | HOP-62 NSCLC 90.5% | NCI-H460 lung 100% | NCI-H522 lung 95.3% | A549/ATCC NSCLC 101% | 786-0 renal 90.7% | COLO 205 colon 84.4% | DU-145 prostate 113%

Nc1ccc(C2=Nc3cccc4cccc(c34)S2)cc1
inactive: NCI-H23 lung 86.9% | NCI-H226 lung 59.3% | NCI-H322M lung 88.1% | HOP-62 NSCLC 83.6% | NCI-H460 lung 89.5% | NCI-H522 lung 82.7% | A549/ATCC NSCLC 81.5% | 786-0 renal 121% | COLO 205 colon 100% | DU-145 prostate 98.2%

COc1cc(/C=C/C(=O)N2CCN(C(=O)/C=C/c3ccccc3)CC2)cc(OC)c1OC
inactive: NCI-H23 lung 108% | NCI-H226 lung 102% | NCI-H322M lung 104% | HOP-62 NSCLC 103% | NCI-H460 lung 105% | NCI-H522 lung 92.7% | A549/ATCC NSCLC 99.8% | 786-0 renal 101% | COLO 205 colon 113% | DU-145 prostate 129%

CC(c1cc(Cl)ccc1O)c1cc(Cl)ccc1O
inactive: NCI-H23 lung 17.9% | NCI-H226 lung 82.5% | NCI-H322M lung 80% | HOP-62 NSCLC 84.3% | NCI-H460 lung 15.7% | A549/ATCC NSCLC 29.3% | 786-0 renal 90% | COLO 205 colon 41.2% | DU-145 prostate 50.7%
active: NCI-H522 lung -39.3%

CSc1ccc2c(c1)N(CCC1CCCCN1C)c1ccccc1S2 (stereo not given)
inactive: NCI-H23 lung 83.9% | NCI-H226 lung 107% | NCI-H322M lung 64% | HOP-62 NSCLC 68.8% | NCI-H460 lung 46.8% | NCI-H522 lung 56.3% | A549/ATCC NSCLC 63.9% | 786-0 renal 43.9% | COLO 205 colon 18.9% | DU-145 prostate 68.7%

Cc1c(N(C)CS(=O)(=O)O)c(=O)n(-c2ccccc2)n1C
inactive: NCI-H23 lung 109% | NCI-H226 lung 102% | NCI-H322M lung 96.9% | HOP-62 NSCLC 92.7% | NCI-H460 lung 121% | NCI-H522 lung 89.8% | A549/ATCC NSCLC 97.1% | 786-0 renal 91.5% | COLO 205 colon 115% | DU-145 prostate 112%

O=C(CSc1nnc(Nc2ccccc2)s1)NCCc1ccc(F)cc1
inactive: NCI-H23 lung 131% | NCI-H226 lung 85.1% | NCI-H322M lung 115% | HOP-62 NSCLC 103% | NCI-H460 lung 105% | NCI-H522 lung 91.5% | A549/ATCC NSCLC 124% | 786-0 renal 95.6% | COLO 205 colon 115% | DU-145 prostate 105%

Cc1nc2c(O)cccc2cc1CO
inactive: NCI-H23 lung 94.9% | NCI-H226 lung 114% | NCI-H322M lung 165% | HOP-62 NSCLC 106% | NCI-H460 lung 103% | NCI-H522 lung 107% | A549/ATCC NSCLC 109% | 786-0 renal 96.3% | COLO 205 colon 142% | DU-145 prostate 113%

COc1cc(C2=NN(C(C)=O)C(c3ccc(OC(C)=O)cc3OC(C)=O)O2)c(OC(C)=O)c2ccccc12 (stereo not given)
active: NCI-H460 lung 9.82% | NCI-H522 lung -7.78% | A549/ATCC NSCLC 8%
inactive: NCI-H23 lung 38% | NCI-H226 lung 27% | NCI-H322M lung 19.6% | HOP-62 NSCLC 24.3% | 786-0 renal 11.2% | COLO 205 colon 10.4% | DU-145 prostate 26.8%

CC(=O)NC1(C(=O)O)CCCC1
inactive: NCI-H23 lung 133% | NCI-H226 lung 113% | NCI-H322M lung 130% | HOP-62 NSCLC 117% | NCI-H460 lung 109% | NCI-H522 lung 103% | A549/ATCC NSCLC 126% | 786-0 renal 110% | COLO 205 colon 125% | DU-145 prostate 126%

COc1cc(C(=O)/C=C/c2cccnc2Nc2ccccc2)cc(OC)c1OC
active: NCI-H23 lung -35.3% | NCI-H226 lung -96.2% | NCI-H322M lung 7.04% | HOP-62 NSCLC -74.2% | NCI-H460 lung -40.4% | NCI-H522 lung -68.7% | A549/ATCC NSCLC 2.67% | 786-0 renal -83.1% | COLO 205 colon -87.5% | DU-145 prostate -98.9%

Cc1nc2cc(NC(=O)CN3CCN(CCN4C(=O)c5cccc6cccc(c56)C4=O)CC3)ccc2s1
inactive: NCI-H23 lung 60.9% | NCI-H226 lung 48.6% | NCI-H322M lung 69.3% | HOP-62 NSCLC 60% | NCI-H460 lung 26.5% | NCI-H522 lung 53.2% | A549/ATCC NSCLC 37.6% | 786-0 renal 51.4% | COLO 205 colon 47.1% | DU-145 prostate 56.8%

COc1ccc2[nH]c(-c3ccccc3)cc2c1
inactive: NCI-H23 lung 98.9% | NCI-H226 lung 96.5% | NCI-H322M lung 120% | HOP-62 NSCLC 115% | NCI-H460 lung 111% | NCI-H522 lung 74.1% | A549/ATCC NSCLC 96.2% | 786-0 renal 103% | COLO 205 colon 110% | DU-145 prostate 101%

Oc1ccc(-c2nn(-c3ccccc3)cc2-c2nc3ccccc3s2)cc1
inactive: NCI-H23 lung 89.6% | NCI-H226 lung 85.9% | NCI-H322M lung 97.3% | HOP-62 NSCLC 104% | NCI-H460 lung 91.3% | NCI-H522 lung 101% | A549/ATCC NSCLC 91.2% | 786-0 renal 105% | COLO 205 colon 106% | DU-145 prostate 106%

c1ccc(-c2nn[nH]n2)c(-c2ccc(CN3CCN(c4nsc5ccccc45)CC3)cc2)c1
inactive: NCI-H23 lung 85.7% | NCI-H226 lung 105% | NCI-H322M lung 96.7% | HOP-62 NSCLC 110% | NCI-H460 lung 98.4% | NCI-H522 lung 69% | A549/ATCC NSCLC 98.6% | 786-0 renal 110% | COLO 205 colon 114% | DU-145 prostate 97.5%

O=C(Cn1ccnc1)NC(c1ccccc1)c1ccccc1
inactive: NCI-H23 lung 94.8% | NCI-H226 lung 100% | NCI-H322M lung 98.7% | HOP-62 NSCLC 96% | NCI-H460 lung 103% | NCI-H522 lung 93.2% | A549/ATCC NSCLC 105% | 786-0 renal 103% | COLO 205 colon 109% | DU-145 prostate 112%
